Source: PubChem
NR5A2 inv ag: LRH-1 (NR5A2) inverse agonists, primary screen, cell-based, luminescence, HEK293T, StAR-luciferase reporter; inhibition, % at 3.6 µM; AID 602396, 2012; LRH-1 transfected, 24 h; hit rate 0.13% among 360,000;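 active means inhibition above the mean inhibition of all tested compounds plus 3 SD, cut at about 73% in these data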;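 further: 0% = DMSO wells and 100% = reporter-only cells lacking LRH-1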
NCOA1 inh: SRC1 coactivator transcriptional activity inhibitors, primary screen, cell-based, luminescence. Nuclear receptor coactivator 1 (Homo sapiens), Q15788. HEK293 GAL4-SRC1 luciferase reporter. inhibition, % at 3.6 µM. hit rate 0.12% among 360,000;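 active means inhibition above the campaign mean plus 3 SD, with each screening campaign given its own cutoff, cut at about 60% in these data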;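 further: 0% = DMSO treated cells and 100% = gossypol at 36 µM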
COUP-TFII inh: NR2F2 transcriptional activity inhibitors, primary screen, cell-based, luciferase reporter, HEK293T, luminescence; HEK293T NGFI-A luciferase reporter; inhibition, % at 8.6 µM; hit rate 0.7% among 370,000; AID 686940, 2013;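 active means inhibition above a per-plate cutoff, mean inhibition of test wells between control levels plus 3 SD, cut at about 38% in these data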;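 further: cells cotransfected with COUP-TFII expression vector driving the NGFI-A reporter; 0% = median of COUP-TF2 test wells and 100% = reporter-only cells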
SRC3 inh: SRC3 coactivator transcriptional activity inhibitors, primary screen, cell-based, luminescence. inhibition, % at 3.6 µM. hit rate 0.17% among 360,000. HEK293 GAL4-SRC3 luciferase reporter;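 active means inhibition above a per-campaign cutoff, the mean of all compounds plus 3 SD, cut at about 60% in these data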;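 further: 0% = DMSO-treated cells and 100% = gossypol-treated cells at 36 µM; higher means less SRC3-driven luciferase light from the GAL4 reporter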
NCOA2 inhibitor: inhibition of GAL4-SRC2 driven luciferase reporter, primary screen, SRC2 inhibitor project, cell-based, luminescence; inhibition, % at 9 µM; Nuclear receptor coactivator 2 (Homo sapiens), Q15596; HEK293 GAL4-SRC2 luciferase reporter; hit rate 0.17% among 370,000; AID 651957, 2012;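 active means inhibition above the mean inhibition of all tested compounds plus 3 SD, set per campaign, cut at about 52% in these data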;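 further: 0% = DMSO treated cells and 100% = cells given Gossypol at 36 µM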
Target sequence (Q15596 whole entry, looked up, the tested form may be a part): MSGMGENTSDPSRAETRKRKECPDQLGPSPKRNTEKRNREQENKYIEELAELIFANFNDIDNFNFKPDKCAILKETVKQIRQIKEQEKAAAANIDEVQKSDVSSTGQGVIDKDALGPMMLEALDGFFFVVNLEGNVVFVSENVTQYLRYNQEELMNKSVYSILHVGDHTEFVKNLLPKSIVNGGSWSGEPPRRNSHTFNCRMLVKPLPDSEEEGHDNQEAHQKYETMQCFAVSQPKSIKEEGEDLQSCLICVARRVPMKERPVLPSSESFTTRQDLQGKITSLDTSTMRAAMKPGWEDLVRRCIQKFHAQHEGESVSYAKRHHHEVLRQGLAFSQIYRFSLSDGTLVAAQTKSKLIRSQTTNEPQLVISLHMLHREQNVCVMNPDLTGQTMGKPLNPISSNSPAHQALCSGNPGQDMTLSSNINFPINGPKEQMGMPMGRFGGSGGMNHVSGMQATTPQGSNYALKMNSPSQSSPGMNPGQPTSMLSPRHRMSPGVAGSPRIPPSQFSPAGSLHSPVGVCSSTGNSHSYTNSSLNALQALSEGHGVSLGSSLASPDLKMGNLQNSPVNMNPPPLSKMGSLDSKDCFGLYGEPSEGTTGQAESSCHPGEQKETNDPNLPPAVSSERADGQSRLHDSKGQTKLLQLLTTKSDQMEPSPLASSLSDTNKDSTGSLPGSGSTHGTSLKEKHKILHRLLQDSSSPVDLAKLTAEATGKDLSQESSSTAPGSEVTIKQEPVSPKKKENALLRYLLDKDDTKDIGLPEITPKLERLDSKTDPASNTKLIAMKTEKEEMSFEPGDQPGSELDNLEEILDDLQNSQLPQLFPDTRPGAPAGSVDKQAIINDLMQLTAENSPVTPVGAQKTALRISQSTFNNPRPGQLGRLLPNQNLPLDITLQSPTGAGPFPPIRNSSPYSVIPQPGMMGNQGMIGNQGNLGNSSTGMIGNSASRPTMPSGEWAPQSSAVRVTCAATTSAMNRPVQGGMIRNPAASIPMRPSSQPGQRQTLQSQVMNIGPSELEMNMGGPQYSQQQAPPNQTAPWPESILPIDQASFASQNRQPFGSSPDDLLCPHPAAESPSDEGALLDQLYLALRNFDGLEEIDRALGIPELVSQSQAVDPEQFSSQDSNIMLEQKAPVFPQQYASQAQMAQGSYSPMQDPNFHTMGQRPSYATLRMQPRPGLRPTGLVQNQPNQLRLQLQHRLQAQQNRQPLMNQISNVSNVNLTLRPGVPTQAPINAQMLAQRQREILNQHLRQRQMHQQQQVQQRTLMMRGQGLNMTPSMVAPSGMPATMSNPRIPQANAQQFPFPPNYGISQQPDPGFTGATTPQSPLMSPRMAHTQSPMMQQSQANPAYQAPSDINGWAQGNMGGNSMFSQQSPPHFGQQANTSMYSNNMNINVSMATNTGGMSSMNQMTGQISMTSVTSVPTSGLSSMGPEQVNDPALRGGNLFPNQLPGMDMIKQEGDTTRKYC
Gli-Sufu block: Gli-Sufu pathway antagonists, primary screen, luciferase luminescence, Sufu-KO-LIGHT cells, uHTS; Sufu-KO-LIGHT fibroblasts, Gli luciferase reporter luminescence; inhibition, % at 5 µM; hit rate 0.74% among 340,000;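 active means inhibition above about 55%, limit read from the data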;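 further: 0% = DMSO-treated cells and 100% = wells with medium but no cells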
Gal4-VP16 ctr: Gal4-VP16 luciferase reporter inhibitors, counter-screen for COUP-TFII antagonist project, cell-based, luminescence, HEK293; hit rate 25% among 2,500; inhibition, % at 8.5 µM; shares compounds with COUP-TFII inh; in the data active means inhibition above about 13%
COUP-TFII conf: NR2F2 transcriptional activity inhibitors, confirmation, cell-based, luciferase reporter, HEK293, triplicate. AID 687008, 2013. shares compounds with COUP-TFII inh. hit rate 45% among 2,500. inhibition, % at 8.5 µM. HEK293 NGFI-A luciferase reporter, luminescence;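 active means mean inhibition over three repeats above a set limit taken from the earlier primary screen, cut at about 38% in these data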;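 further: 100% = cells given the luciferase reporter alone without the COUP-TF2 vector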
The depositor's hits bear a star; / = no result shown. An excerpt weighted towards active compounds, which were near 1.3% of everything screened.

SMILES	NR5A2 inv ag	NCOA1 inh	COUP-TFII inh	SRC3 inh	NCOA2 inhibitor	Gli-Sufu block	Gal4-VP16 ctr	COUP-TFII conf
COC(=O)[C@]12C[C@H](CC(=O)N3CCN(C(=O)C4CC4)CC3)C(=O)N(Cc3ccco3)C1=C[C@H](C(C)(C)C)O[C@@H]2C	/	/	8	/	15	/	/	/
COc1ccc(C=Cc2ccc3ccccc3n2)c(OC)c1	-21	-6	47*	4	12	/	-30	27
C=CCN(C(=O)[C@@H](C)[C@@H](O)c1ccc(Cl)cc1)c1ccccc1	/	/	-14	/	-19	/	/	/
CN(C)S(=O)(=O)c1cccc(NC(=O)C(c2ccccc2)c2ccccc2)c1	-3	6	0	-8	-15	-14	/	/
COC(=O)C12C=C3CC(C4CC4)=C3C(=O)N1Cc1[nH]c3ccccc3c1C2 (stereo not drawn)	/	/	-3	/	13	/	/	/
COc1ccccc1CNc1nc(Nc2cccc(-c3cnco3)c2)c2sccc2n1	6	10	48*	-9	-5	/	1	21
O=C(Nc1cccc(Br)c1)OC1CC2CC1[C@H]1CCCCN1C2 (stereo partly drawn)	/	/	11	/	-2	/	/	/
NS(=O)(=O)c1ccc(NC(=O)CSc2ccccc2)cc1	17	-13	2	-9	-24	-6	/	/
COc1ccccc1C(=O)NCCNc1nc2cc(C)cc(C)c2cc1C#N	-4	-7	5	-1	-5	5	/	/
O=C(Nc1ccc(Oc2ccccc2)cc1)c1csc([C@@H]2C[C@H](O)[C@@H](CO)O2)n1	24	9	52*	-1	-6	/	-17	27
CC1(C)Oc2cc3oc(-c4cc(O)cc(O)c4)cc3cc2CC1O (stereo not drawn)	13	13	41*	0	7	7	-68	15
Cc1cc(C2=NNC(=NC3CC3)SC2)c(C)n1Cc1ccco1	76*	76*	89*	83*	83*	84*	77*	103*
CC(C)(C)c1ccc(C(=O)NC(=S)Nc2nc3c(s2)CCCC3)cc1	11	34	49*	38	45	30	-24	37
O=C(CSc1nc2ccccc2nc1N1CCOCC1)N1CCN(S(=O)(=O)c2cccc([N+](=O)[O-])c2)CC1	/	/	2	/	0	/	/	/
N#Cc1ccc(-c2cn(-c3ccccc3)c3[n+]2CCCS3)cc1	-7	-4	1	6	1	10	/	/
COCC(C)n1c(C)cc(C(=O)CSc2nc(C)c(C)c(C)n2)c1C (stereo not drawn)	0	-3	1	12	-32	3	/	/
COc1ccc(N2CCN(C(=O)CSc3nnc4n3C(C)(C)Cc3ccccc3-4)CC2)cc1	5	-13	-8	-4	-32	14	/	/
COC(=O)[C@]12C[C@H](CC(=O)N3CCN(C(=O)c4ccco4)CC3)C(=O)N(CCc3ccc(OC)c(OC)c3)C1=C[C@H](COCc1ccccc1)O[C@@H]2C	/	/	8	/	-1	/	/	/
COCc1ccc(C(=O)N2CCC(CCC(=O)Nc3cccc(C)c3)CC2)s1	11	15	40*	5	41	9	30*	14
C=CCN1[C@@H](CC(C)C)COc2cccc(N3CCCC3)c2S1(=O)=O	/	/	-2	/	18	/	/	/
COCCCN1C(=O)[C@H](CC(=O)N2CCC(c3ccccc3)CC2)[C@]2(C(=O)OC)CCCCC=C12	/	/	8	/	1	/	/	/
C=CCn1c(SCC(=O)Nc2sccc2C(N)=O)nc2sc(CC)cc2c1=O	6	10	42*	-27	6	15	1	17
O=C(c1cc(COc2ccc(F)cc2Cl)on1)N1CCC(c2ccncc2)CC1	17	1	39*	13	11	27	-10	26
CC(=O)c1cccc(NS(=O)(=O)c2ccc(C(=O)Nc3ccccc3)cc2)c1	27	-17	49*	31	20	32	12	48*
